Structures are written as SMILES. Among all 200,000 compounds or so, about 110 (0.055%) were called active. No stated cut-off is given here; in the data, active means inhibition above about 50%; inactive means the rest. The sample as a whole holds a higher share of actives than the screen did. Where a SMILES comes first, the peptide text is derived from it. [ ]: non-standard residue; d: D form. ξ: configuration not given here. ξM = CSCCC(N)C(=O)O

Serine/threonine-protein kinase D1 (Homo sapiens), sequence (Q15139 whole entry, looked up): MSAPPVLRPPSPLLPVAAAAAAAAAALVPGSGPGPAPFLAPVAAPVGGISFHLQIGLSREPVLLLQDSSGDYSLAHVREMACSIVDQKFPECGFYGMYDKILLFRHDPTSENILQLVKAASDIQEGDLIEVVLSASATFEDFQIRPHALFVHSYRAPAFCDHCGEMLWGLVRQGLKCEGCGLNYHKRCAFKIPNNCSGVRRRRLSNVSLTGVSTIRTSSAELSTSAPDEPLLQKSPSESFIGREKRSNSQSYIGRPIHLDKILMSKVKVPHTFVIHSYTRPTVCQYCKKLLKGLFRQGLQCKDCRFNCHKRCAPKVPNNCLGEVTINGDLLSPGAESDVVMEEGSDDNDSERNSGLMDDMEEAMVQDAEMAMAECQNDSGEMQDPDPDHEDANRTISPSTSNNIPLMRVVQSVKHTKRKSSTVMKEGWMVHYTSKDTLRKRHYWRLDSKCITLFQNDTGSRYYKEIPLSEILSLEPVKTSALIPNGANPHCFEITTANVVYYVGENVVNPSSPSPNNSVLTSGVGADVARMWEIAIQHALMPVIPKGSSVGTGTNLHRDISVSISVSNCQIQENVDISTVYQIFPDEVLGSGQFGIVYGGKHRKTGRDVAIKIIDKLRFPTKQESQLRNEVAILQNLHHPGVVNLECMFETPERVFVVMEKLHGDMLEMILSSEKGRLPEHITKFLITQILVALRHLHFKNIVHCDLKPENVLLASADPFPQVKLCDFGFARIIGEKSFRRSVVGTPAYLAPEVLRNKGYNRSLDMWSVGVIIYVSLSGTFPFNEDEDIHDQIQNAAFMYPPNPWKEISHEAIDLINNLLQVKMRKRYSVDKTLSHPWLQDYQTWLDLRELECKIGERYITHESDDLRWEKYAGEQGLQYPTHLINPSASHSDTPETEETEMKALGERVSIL

The assay concerns the target Serine/threonine-protein kinase D1 (Homo sapiens) (UniProt Q15139). The experiment in a line: inhibitors of human PKD1 kinase, biochemical, fluorescence polarization (AID 797). The conditions noted are these: PKD1 kinase fluorescence polarization assay; hits give high values; concentration not given here.
Take `COc1ccc(NC(=O)CCNS(=O)(=O)c2ccc3c(c2)c(=O)n(C)c(=O)n3C)cc1OC`: the inhibition was -3.26% (inactive).

As for `O=[N+]([O-])c1ccccc1SNc1ccccn1`, the inhibition is -1.62% (inactive). Take `COc1cccc2cc(/C(C)=N/NC(=O)c3ccco3)oc12`: the inhibition was 5.6% (inactive). Then `COc1cccc(NC(=O)C(Sc2nnnn2C)c2ccccc2)c1` (configuration not stated), with 9.09% (inactive); and `CCOC(=O)c1cnc(SCC(=O)Nc2ccccc2C(=O)OC)nc1N`, with -2.4% (inactive). As to `Cc1cccc(C(=O)OC(C)CN2CCN(C)CC2)c1` (configuration not stated), the inhibition was 1.4% (inactive). On to `Cc1cc(C)c(C#N)c(SCC(=O)NN2CC(=O)N(c3ccccc3F)CC2=O)n1`, for which the inhibition was -3.74% (inactive). Take `COc1cccc(C2SCC(=O)N2c2cccc(C)c2)c1OC` (configuration not stated): the inhibition is -7.34% (inactive). For the compound `COC(=O)c1ccc(OCC(O)CN(CCO)CC(O)Cn2ccc3ccccc32)cc1` (configuration not stated), the inhibition is 3.96% (inactive). `C=CCNC(=S)N1CCN(CCN=Cc2c(C)[nH]n(-c3ccc([N+](=O)[O-])cc3)c2=O)CC1`: the inhibition is -2.35% (inactive). Turning to `CN1CCN(C(=O)C2=C[C@H](c3ccc4c(c3)OCO4)C[C@H](OCc3ccc(CO)cc3)O2)CC1`, the inhibition is -5.9% (inactive). On to `Cc1cccc(NS(=O)(=O)c2ccc(C)c(C(N)=O)c2)c1`, for which the inhibition is -2.59% (inactive). On to `CCc1c(C)nc2c(OC)cccc2c1Cl`, for which the inhibition is -2.35% (inactive). For `Cc1ccc(C(=O)CNc2ccc(F)cc2)cc1`, the inhibition was -19.1% (inactive). Regarding `CC1=NN(C(=O)CCCc2ccccc2)C(O)(C(F)(F)F)C1` (configuration not stated), the inhibition was -2.79% (inactive). Take `COC(=O)CNC(=O)C(CCSC)NC(C)=O` (configuration not stated) (Ac-[ξM]-Gly-OMe): the inhibition was 9.67% (inactive). The value for `CCCCN(CC(=O)NC(C)(C)C)C(=O)C(=O)Nc1ccc2c(c1)OCCO2` was 1.16% (inactive). Regarding `N#Cc1ccc(-c2nc3cc(C#N)c(C#N)cc3nc2-c2ccccc2)cc1C#N`, the inhibition was 9.6% (inactive). Then `CC1CCN(c2ccc(C(=O)NCc3ccc4c(c3)OCO4)cc2[N+](=O)[O-])CC1`, with 0.75% (inactive). In the case of `S=C(NC1CCCCC1)NN1CCOCC1`, the inhibition is -5.63% (inactive). Regarding `O=C(O)c1cccc(N2C(=O)Nc3ccccc3N2O)c1`, the inhibition was 7.76% (inactive). Regarding `O=C(CCCc1ccccc1)NCc1ccccc1`, the inhibition was -6.66% (inactive).

As to `Cc1ccccc1NS(=O)(=O)CCCCC(Cl)(Cl)Cl`, the inhibition is -2.05% (inactive). On to `O=C(CN1CCN(c2ccc(O)cc2)CC1)Nc1cc(S(=O)(=O)N2CCOCC2)ccc1Cl`, for which the inhibition is 1.7% (inactive). On to `Cc1cccc(NC(=O)c2nnn(-c3cccc(C(F)(F)F)c3)c2N)c1`, for which the inhibition is -0.25% (inactive).

For `COc1ccc(/C=N/n2c(C)cc(C)cc2=O)cc1`, the inhibition is -7.11% (inactive). Then `Cc1ccc(C(=O)Cc2nnc(C)s2)cc1`, with 1.06% (inactive). As to `N#Cc1cccc(Nc2c3c(nc4ccccc24)CCCC3)c1`, the inhibition is 1.12% (inactive). Consider `CCCCSc1nc2ccccc2[nH]1`, for which the inhibition is -6.36% (inactive). Take `Cc1cc(C(=O)CC#N)c(C)n1-c1c(C)n(C)n(-c2ccccc2)c1=O`: the inhibition is -2.44% (inactive). As for `CN1C(=O)/C(=C\c2ccc(-c3ccccc3)o2)SC1=S`, the inhibition was -6.62% (inactive). With `COc1ccc(OCC(=O)NN2Cc3ccccc3C2=N)cc1`, the inhibition was 8.39% (inactive). As for `CN(Cc1ccc2nsnc2c1)Cc1nc(Cc2cccc(F)c2)no1`, the inhibition is 5.24% (inactive). For the compound `CCS(=O)(=O)c1ccc2c(c1)N(S(=O)(=O)c1ccccc1)CC(C(=O)O)O2` (configuration not stated), the inhibition was 2.03% (inactive). Take `Cc1cc(C)cc(C(=O)NC(=S)Nc2ccc3[nH]c(=O)[nH]c3c2)c1`: the inhibition was 20.7% (inactive).

With `OCCCC1CCCCN1Cc1nc(Cc2ccccc2Cl)no1` (configuration not stated), the inhibition is 0.81% (inactive). On to `Cc1cc(C(=O)NNC(=S)NC(C)c2ccccc2)cs1` (configuration not stated), for which the inhibition was 5.7% (inactive).

In the case of `Cc1c(Br)c([N+](=O)[O-])nn1CC(=O)N1CCN(Cc2ccccc2)CC1`, the inhibition is 6.58% (inactive). With `Cc1ccc(NC(=O)Nc2nnc(-c3ccncc3)s2)cc1`, the inhibition was 2.87% (inactive).

`C=CCn1cc(-c2cccc(C(F)(F)F)c2)cc(C#N)c1=O`: the inhibition was 7.22% (inactive). Take `CC(C)CC(CO)N1CCN(C(=O)c2ccc(Cl)cc2Cl)CCC1=O` (configuration not stated): the inhibition was -14% (inactive). Turning to `O=C1CN(C(=O)COC(=O)c2cnc(Cl)c(Cl)c2)c2ccccc2N1`, the inhibition was 1.7% (inactive). The value for `CN(C)/C=C(\C#N)C(=O)c1cccnc1Oc1cccc(F)c1` was 5.99% (inactive); that for `CCCCC(=O)Nc1ccc(C(=O)Nc2cc(C(F)(F)F)ccc2Cl)cc1` was -1.39% (inactive); that for `Oc1ccc2ccc3cccc[n+]3c2c1` was -0.84% (inactive).

Turning to `C/C(N)=C(/C#N)C(=O)COC(=O)c1cc(-c2cccc(Br)c2)nc2ccccc12`, the inhibition is -0.94% (inactive). As for `O=C(N/N=C/c1cccc([N+](=O)[O-])c1)C1CC(=O)N(c2ccc(Br)cc2)C1` (configuration not stated), the inhibition was 0.4% (inactive).

For the compound `CCCC1(C(=O)OC)NC(c2ccco2)C2C(=O)N(C)C(=O)C21` (configuration not stated), the inhibition was -3.52% (inactive). Then `O=C(O)Cc1ccc(NCc2ccccc2Cl)cc1`, with 0.93% (inactive); and `COc1ccc(NC(=S)NCc2cccs2)c(OC)c1`, with 7.19% (inactive); and `N=C1C(c2nc3ccccc3s2)=C(O)CN1NC(=O)c1ccc([N+](=O)[O-])cc1`, with -8.3% (inactive). Regarding `CCNC(=O)CC1C(=O)N(c2ccc(F)cc2)C(=O)N1Cc1cccs1` (configuration not stated), the inhibition was 4.62% (inactive). With `CCOc1cc2[nH]c(=S)n(Cc3ccc(C(=O)NCCOC)cc3)c(=O)c2cc1OCC`, the inhibition was -4.22% (inactive). For `O=C(CC1SC(=Nc2ccccc2F)N(CCN2CCOCC2)C1=O)Nc1ccc(F)cc1F` (configuration not stated), the inhibition is 1.23% (inactive). The value for `CCC(C)NC(=O)/C=C/c1ccc(S(=O)(=O)NCc2ccco2)cc1` (configuration not stated) was 7.02% (inactive). Take `COc1ccc(N=C2SC(C(=O)Nc3ccc(F)cc3)CC(=O)N2C)cc1` (configuration not stated): the inhibition was -4.67% (inactive). In the case of `O=C(NCCCN1CCOCC1)c1ccc(N2CCCC2)c([N+](=O)[O-])c1`, the inhibition was -1.03% (inactive). Regarding `CCN(CC)CC1(O)CCN(C(=O)c2ccc(Cl)c(Cl)c2)CC1`, the inhibition was 6.8% (inactive). Then `Cc1ccc(S(=O)(=O)Cc2cc(-c3ccc(Cl)cc3)no2)cc1`, with -1.03% (inactive); and `Cc1ccc(NC(=O)C(=O)NCC2CCN(C(=O)c3cccc([N+](=O)[O-])c3)CC2)cc1`, with 4.77% (inactive).

With `COc1ccccc1/C=N\Nc1cc(C)nc(-n2nc(C)cc2C)n1`, the inhibition is 2.16% (inactive). Take `CCOC(=O)C(CC)/C(C)=N\NC(=O)c1cccc(C)c1` (configuration not stated): the inhibition was -4.87% (inactive).

As to `CCN1CN(Cc2ccccc2)CNC1=S`, the inhibition is -12% (inactive).

Turning to `CCc1ccc(-c2cc(C(=O)NN3CCN(C)CC3)c3ccccc3n2)cc1`, the inhibition is 6.48% (inactive). As to `CN(C)CCCNC(=O)/C=C/c1ccc(OCc2c(F)cccc2Cl)cc1`, the inhibition was -5.92% (inactive). Then `CCc1cc(C(N)=O)c(NC(=O)c2ccc(OC)cc2)s1`, with -8.2% (inactive); and `CC(C)NC(=S)Nc1cccc2cnccc12`, with -7.44% (inactive); and `C/C(CC(=O)Nc1cccc(C(F)(F)F)c1)=N\NC(=O)C(=O)NCC(C)C`, with 3.3% (inactive). In the case of `O=C(Nc1cccnc1)c1ccc(Cl)cc1[N+](=O)[O-]`, the inhibition is -1.12% (inactive). Turning to `O=C(Nc1nnc(Cc2ccc(Cl)cc2)s1)c1cccnc1`, the inhibition is -1.74% (inactive). With `O=C(Nc1cc(S(=O)(=O)N2CCOCC2)ccc1Cl)c1cc(=O)c2ccccc2o1`, the inhibition was -4.37% (inactive). The value for `COc1cc2c(cc1OC)C(Nc1ccc(S(N)(=O)=O)cc1)=NC(C)(C)C2` was -5.13% (inactive); that for `O=C(CN1CCOCC1)Nc1c(Cl)cc(Cl)cc1Cl` was -2.42% (inactive); that for `Cc1ccc(NC(=S)N(CCCN2CCC(C)CC2)Cc2ccco2)cc1` was 2.06% (inactive). For the compound `O=C(CN1C(=O)NC2(CCCCCC2)C1=O)NC1CC1`, the inhibition was -5.29% (inactive). On to `Cc1ccc(NC(=O)C2CCCN(S(=O)(=O)c3c(C)noc3C)C2)c(C)c1` (configuration not stated), for which the inhibition is 72.5% (active). Then `Cc1c(C(=O)NCCN2C(=O)S/C(=C\c3cccs3)C2=O)cccc1[N+](=O)[O-]`, with 8.76% (inactive); and `CCOC(=O)c1c(NC(=O)C2CCN(S(=O)(=O)c3ccc(Cl)cc3)CC2)sc2c1CCCC2`, with 8.85% (inactive). Regarding `CCOC(=O)Cc1ncccc1C(=O)Nc1ccc(OC(F)(F)F)cc1`, the inhibition is -0.72% (inactive). As to `O=C(COc1ccc(-c2ccccc2)cc1)NN=C1CCCC1`, the inhibition was -5.5% (inactive). The value for `COc1ccc(S(=O)(=O)N2CCN(C(=O)NC3CCCCC3)CC2)cc1` was -1.15% (inactive); that for `CCN1/C(=C\c2ccc3ccccc3[n+]2CC)Sc2cc(C)ccc21` was -5.46% (inactive).

These data come from PubChem BioAssay AID797 (University of Pittsburgh Molecular Library Screening Center, 2007).
